According to PubChem BioAssay:
Activity calls are given as the source filed them. Unless noted, no rule for the calls is given here.

What was measured:
[1] = tested on: XIP peptide (Xip251-270) binding; experiment: XIP fragment 251-270 binding compounds – biochemical, small-molecule microarray, fluorescence 635/667 nm, 0.1 µg/mL protein, primary screen (AID 1182); conditions: fluorescent protein binding, 635 nm, higher = more signal, called active from +8 up or from −8 down
XIP peptide (Xip251-270) = experiment: compounds binding XIP fragment 251-270 – biochemical, small-molecule microarray, fluorescence 635/667 nm, 0.5 µg/mL protein, primary screen (AID 1183); conditions: fluorescence 635 nm, higher = more signal
[2] = blood-stage malaria parasite viability loss – strain 3D7, DAPI fluorescence, 100 nL, primary screen (AID 1184);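 also: parasites grown inside human red blood cells in medium with human serum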; conditions: P. falciparum 3D7 growth, 3 d, higher = more signal
[3] = molecular target: Homeobox protein Hox-A13 (Mus musculus) (UniProt Q62424); experiment: disruptors of Hoxa13 oligonucleotide interaction – biochemical, fluorescence polarization, labeled oligonucleotide, primary screen (AID 1185); conditions: Hoxa13:DNA binding, 15 min, higher = more signal, called active from +8 up or from −8 down
Homeobox protein Hox-A13 (Mus musculus), sequence (Q62424 whole entry, looked up): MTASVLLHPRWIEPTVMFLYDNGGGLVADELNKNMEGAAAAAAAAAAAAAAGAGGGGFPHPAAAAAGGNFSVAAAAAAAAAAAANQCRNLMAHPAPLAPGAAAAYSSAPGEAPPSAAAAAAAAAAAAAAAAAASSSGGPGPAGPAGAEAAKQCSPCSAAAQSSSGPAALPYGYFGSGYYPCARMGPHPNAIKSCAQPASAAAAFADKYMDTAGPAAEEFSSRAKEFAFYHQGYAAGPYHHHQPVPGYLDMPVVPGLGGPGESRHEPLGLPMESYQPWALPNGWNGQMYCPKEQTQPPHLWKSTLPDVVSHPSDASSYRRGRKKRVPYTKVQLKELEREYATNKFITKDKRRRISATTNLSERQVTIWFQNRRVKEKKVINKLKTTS

[4] = blockers of DNA damage checkpoint Chk1 activation – imaging, HeLa, hydroxyurea, phospho-Chk1 antibody, percent positive cells, primary screen (AID 1186); conditions: hydroxyurea-induced phospho-Chk1 immunofluorescence imaging, higher = more signal
[5] = blockers of DNA damage checkpoint Chk1 activation – imaging, HeLa, hydroxyurea, phospho-Chk1 nuclear intensity, primary screen (AID 1187); conditions: hydroxyurea-induced phospho-Chk1 immunofluorescence imaging, higher = more signal

SMILES	composite z-score [1]	composite z-score (XIP peptide (Xip251-270))	z-score [2]	z-score [3]	z-score [4]	z-score [5]
CC(C)C(CO)N1C(=O)[C@@H]2C3C(=O)OCCC/C=C\[C@H]3OC23C=CCN(Cc2ccccc2)C(=O)[C@@H]13 (stereo partly specified)	1.22 (inactive)	-0.209	0.359	-5.12 (inactive)	-0.932 (inactive)	-0.842 (inactive)
COc1ccc([Si](C)(C)[C@@H]2[C@@H](CC(=O)N(CCO)Cc3ccccc3)O[C@]3(C(=O)N(Cc4ccc(I)cc4)c4ccccc43)[C@H]2C)cc1	1.59 (inactive)	0.256	-2.2	-2.17 (inactive)	-0.168 (inactive)	-0.299 (inactive)
O=C(NCC(O)CO)[C@@]1(CCS(=O)(=O)c2ccccc2)N=C(c2ccc(OCCCO)cc2)O[C@H]1c1ccccc1 (stereo partly specified)	2.08 (inactive)	0.0777	-2.02	-4.76 (inactive)	-0.579 (inactive)	-0.282 (inactive)
O=C1[C@H]2C=C(I)[C@H](C[C@@H]2OCCCCCCO)[C@@]12CO2	-0.0604 (inactive)	0.77	1.09	-3.09 (inactive)	-0.116 (inactive)	-0.124 (inactive)
CC=CC(O)C1C=CC2C(=O)NC(=O)C2N1Nc1ccc(Cl)cc1Cl (stereo unspecified)	-0.223 (inactive)	-0.186	0.179	-3.78 (inactive)	1.3 (inactive)	1.22 (inactive)
CC(C)NC(=O)[C@@]1(c2ccc([N+](=O)[O-])cc2)CC(=O)N(CC23CC4CC(CC(C4)C2)C3)[C@@H]1c1ccc(CO)cc1	1.26 (inactive)	0.918	-0.948	-4.97 (inactive)	0.103 (inactive)	0.412 (inactive)
CCOC(=O)C[C@H]1[C@H](OC(=O)Cc2ccc3c(c2)OCO3)[C@@H](NC(=O)Cc2ccc(OC)cc2)c2cc(OCCCO)ccc2N1C(=O)Cc1ccc(OC)cc1	-0.0299 (inactive)	0.678	-1.99	-1.76 (inactive)	-1.33 (inactive)	-1.19 (inactive)
COCCOC(=O)N1C(=O)[C@@]2(c3ccccc31)[C@H](C(=O)N1CCN(c3ncccn3)CC1)[C@H]1C(=O)O[C@H](c3ccccc3)[C@H](c3ccccc3)N1[C@@H]2c1ccccc1OCCO	0.044 (inactive)	0.597	-1.99	-1.77 (inactive)	-0.356 (inactive)	-0.484 (inactive)
CC(C)=CCCC(C)=CC(O)C1C=CC2C(=O)NC(=O)C2N1Nc1ccc(Cl)cc1Cl (stereo unspecified)	0.323 (inactive)	0.171	0.812	-3.59 (inactive)	1.39 (inactive)	0.848 (inactive)
CC(C)C[C@@H]1NC(=O)[C@@]23C(=O)N[C@@H](Cc4ccccc4)C2[C@H](C)[C@@]2(C)O[C@H]2C3/C=C/C/C=C\CNC(=O)CNC1=O (stereo partly specified)	0.533 (inactive)	0.58	-0.59	-5.87 (inactive)	0.312 (inactive)	-0.0422 (inactive)
COCCCNC(=O)[C@@H]1c2ccccc2C(=O)N(Cc2ccc(OC(F)(F)F)cc2)[C@H]1c1ccc(CO)cc1	0.16 (inactive)	0.314	0.0414	-3.51 (inactive)	-0.163 (inactive)	-0.368 (inactive)
CCOC(=O)C[C@H]1[C@H](OC(=O)c2cc3ccccc3oc2=O)[C@@H](NC(=O)CC(C)C)c2cc(OCCCO)ccc2N1C(=O)Cc1ccc(OC)cc1	0.101 (inactive)	0.686	-2.45	-4.83 (inactive)	0.372 (inactive)	-0.268 (inactive)
CN1C(=O)C2C=CC(C(O)c3ccc(-c4ccccc4)s3)N(NC(=O)OC(C)(C)C)C2C1=O (stereo unspecified)	0.359 (inactive)	0.912	0.428	-4.15 (inactive)	0.307 (inactive)	0.239 (inactive)
[N-]=[N+]=Nc1ccccc1C[C@]1(C(=O)N2CCOCC2)N=C(c2ccc(OCCCO)cc2)O[C@H]1c1ccccc1N=[N+]=[N-]	0.986 (inactive)	0.721	-2.32	-3.58 (inactive)	-1.46 (inactive)	-2.06 (inactive)
C=CC[C@@]1(C(=O)OC)N=C(c2ccc(OCCCO)cc2)O[C@@H]1c1ccccc1N=[N+]=[N-]	0.741 (inactive)	0.852	-2.27	-3.81 (inactive)	-0.312 (inactive)	0.0948 (inactive)
N#Cc1ccc(-c2cccc(=O)o2)cc1	0.37 (inactive)	-0.0086	0.944	0.108 (inactive)	0.419 (inactive)	0.674 (inactive)
C[N+](C)(C)CCCC[C@@H]1NC(=O)[C@H]2C[C@@H](C(=O)NCCCCCNC(=O)CS)[C@@H](c3cccc(OCCO)c3)N2C1=O	0.649 (inactive)	-0.203	-0.222	-2.8 (inactive)	0.0911 (inactive)	0.164 (inactive)
COc1ccc([Si](C)(C)[C@@H]2[C@@H](CC(=O)N3CCC[C@H]3CO)O[C@]3(C(=O)N(Cc4ccc(N5CCOC5=O)cc4)c4ccccc43)[C@H]2C)cc1	0.56 (inactive)	0.727	0.309	-3.21 (inactive)	-1.03 (inactive)	-0.48 (inactive)
O=C1NC(=O)C2C1C=CC(C(O)c1ccc([N+](=O)[O-])cc1)N2Nc1ccccn1 (stereo unspecified)	-0.254 (inactive)	0.726	1.21	-2.37 (inactive)	-0.284 (inactive)	-0.347 (inactive)
CC(C)C[C@H]1NC(=O)C([C@@H](C)OCc2ccccc2)NC(=O)[C@@]23C(=O)N[C@@H](Cc4ccccc4)C2[C@H](C)[C@@]2(C)O[C@H]2C3/C=C/C/C=C\CNC1=O (stereo partly specified)	0.304 (inactive)	0.22	-2.23	-6.86 (inactive)	-0.762 (inactive)	-0.732 (inactive)
Cc1ccc(S[C@]2(C(=O)NCCCN(C)C)CC(=O)N(Cc3ccccc3C(F)(F)F)[C@@H]2c2ccc(CO)cc2I)cc1	0.223 (inactive)	0.82	0.306	-2.71 (inactive)	0.0909 (inactive)	0.675 (inactive)
CN(C)CCCC[C@@H]1NC(=O)[C@@H]2C[C@H](C(=O)NCCCCCCNC(=O)CS)[C@H](c3ccc(O)cc3)N2C1=O	0.237 (inactive)	0.859	-0.0596	-1.31 (inactive)	-0.282 (inactive)	-0.405 (inactive)
COc1ccc(C(=O)Nc2ccc(CN3C(=O)[C@@]4(O[C@@H](CCn5cc(CCO)nn5)[C@H]([Si](C)(C)c5ccc(OC)cc5)[C@H]4C)c4ccccc43)cc2)cc1	1.04 (inactive)	0.561	-2.71	-3.79 (inactive)	-0.989 (inactive)	-1.13 (inactive)
O=C1O[C@H](c2ccccc2)[C@H](c2ccccc2)N2[C@H]1[C@@H](C(=O)O)[C@]1(C(=O)Nc3ccc(C#CCCO)cc31)[C@H]2c1ccc(OCCO)cc1	0.671 (inactive)	0.856	-0.481	-5.39 (inactive)	-0.255 (inactive)	-0.132 (inactive)
COCCCNC(=O)[C@@]1(CCS(=O)(=O)c2ccccc2)COC(c2ccc(OCCCO)cc2)=N1	1.85 (inactive)	-0.227	0.264	-4.7 (inactive)	0.103 (inactive)	0.103 (inactive)
COC(=O)C[C@H]1O[C@@]2(C[C@@H]1[Si](C)(C)C)C(=O)N(C)c1ccccc12	-0.227 (inactive)	-0.186	0.357	-0.91 (inactive)	-0.597 (inactive)	-0.0422 (inactive)
